From article PMC7819943, “Rice protein-binding microarrays: a tool to detect cis-acting elements near promoter regions in rice”
The full ranking holds about 68,000 sequences; the median of “fluorescence intensity (a.u.)” is about 9,100, and the highest 2% start at about 16,000. For the sample, the highest values were picked, then their nearest neighbours and some sequences at random.

Target: OsWRKY34 (Oryza sativa, UniProt Q0JBA9 1-250)
Assay: protein-binding microarray (RPBM); PBS, 2% BSA, 51.3 ng/ul salmon testes DNA, 50 uM zinc acetate, 200 nM TF, 25 C, 1 h; high values mean tight binding
Settings: protein: recombinant; tags: N-terminal polyhistidine and DsRed monomer fusion (pET32a); label: CyDye5-dUTP incorporated in the synthesized complementary strand; 3' TTTTT single-stranded linker to array surface; dsDNA, one strand shown
How it was run: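 Polyhistidine-tagged DsRed fusions of transcription factors, joined at the N-terminus, were expressed in E. coli BL21-CodonPlus and isolated on Ni–NTA. They were incubated at 200 nM for 1 h at 25 °C on a custom Agilent array, double-stranded and BSA-blocked, in PBS with 2% BSA, salmon testes DNA and 50 µM zinc acetate. The binding signal is per-feature fluorescence intensity (arbitrary units) read on an Axon 4000B scanner after washing.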

Chain of OsWRKY34 (Q0JBA9 entry or part of it): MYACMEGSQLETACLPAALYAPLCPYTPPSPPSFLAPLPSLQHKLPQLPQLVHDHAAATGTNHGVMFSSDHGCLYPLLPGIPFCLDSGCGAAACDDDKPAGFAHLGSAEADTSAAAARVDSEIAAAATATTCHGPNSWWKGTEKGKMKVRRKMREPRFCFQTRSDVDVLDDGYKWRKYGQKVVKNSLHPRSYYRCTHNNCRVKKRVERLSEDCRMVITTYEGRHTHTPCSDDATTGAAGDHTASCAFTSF

Point of comparison: “TCCATCCCATTCCCGCCATCTCTGCATCTTCTTCTTCTTCCGGAGTCACCTAGTGCAG”, binding signal 9910 fluorescence intensity (a.u.). Against it:
- ATTGTTTTTTTTCTTTCTTTTTGCAAATCTCGCTTCGCTTCGGAGTCACCTAGTGCAG — lower, 8540 fluorescence intensity (a.u.)
- GTTCGTTCGCCCTGCTGCTTCTCCCGCCGCATCCATCCCGCGGAGTCACCTAGTGCAG — lower, 9640 fluorescence intensity (a.u.)
- TCCTCTTCTGTTTTTCTGTTTTTTTTCGTTTCTCTTCCCTCGGAGTCACCTAGTGCAG — higher, 13300 fluorescence intensity (a.u.)
- TGTGCTTCTTTTTTTAATTTCTCTCTCTGTTTGCTTCTCTCGGAGTCACCTAGTGCAG — lower, 9720 fluorescence intensity (a.u.)
- ACCGGTGGCTTTGTTTGGTTCCACGGTCTTCAGGTTGGGACGGAGTCACCTAGTGCAG — lower, 8130 fluorescence intensity (a.u.)
- TGTGCGCGTGTTGTTTTTTTGGCTTCTTTTTCGCTTGCCACGGAGTCACCTAGTGCAG — higher, 11400 fluorescence intensity (a.u.)
- TTTTTTCGGTGTTTTTCTTTTTGTTTCTTTTCGCTTCGCTCGGAGTCACCTAGTGCAG — higher, 12700 fluorescence intensity (a.u.)
- GTGGGCATGATTTTCTTCTGTTTTCTCGTTTTAATTTTTTCGGAGTCACCTAGTGCAG — higher, 20100 fluorescence intensity (a.u.)
- CGGCTTCTCGCTTTCTTGTTTCTCGTGGAGTTGCTTTTTTCGGAGTCACCTAGTGCAG — higher, 17500 fluorescence intensity (a.u.)
- GCTTCTCCATCTCGCATCTGCTGCCTCCTAATTTGCTTCGCGGAGTCACCTAGTGCAG — higher, 10000 fluorescence intensity (a.u.)
- TCTCTCCATCCATCCCTGCTGCTTCTCCATCTCGCATCTGCGGAGTCACCTAGTGCAG — higher, 16700 fluorescence intensity (a.u.)
- ATAATCTCCACATGCATCGTCGCTGTATTTTTTGGTTTCACGGAGTCACCTAGTGCAG — lower, 8510 fluorescence intensity (a.u.)
- TTGTACTACTATTTCTTCATGTTACATAATTCTCCTTGTTCGGAGTCACCTAGTGCAG — lower, 8540 fluorescence intensity (a.u.)
- TAGTATTTTTTTCCTTGGTTTTGTTTCTATCTCCTCTGACCGGAGTCACCTAGTGCAG — lower, 9480 fluorescence intensity (a.u.)
- AATGTATAGGTGGTCCCGTGCTTTTGTATTGTGTTTGCGTCGGAGTCACCTAGTGCAG — higher, 10400 fluorescence intensity (a.u.)
- TTCTCTACATTGTTCATTTAGTATTTTTTTCTTTTCATTTCGGAGTCACCTAGTGCAG — higher, 10700 fluorescence intensity (a.u.)
- ATGGCAACGACCCAGTTCTGTCCGAGTAGGACTCCTTCCACGGAGTCACCTAGTGCAG — lower, 8310 fluorescence intensity (a.u.)
- CCTGGTTGGTTTGGCTCGCACGTGGCGCGTCGTCCTACGCCGGAGTCACCTAGTGCAG — lower, 9870 fluorescence intensity (a.u.)
- TTATTTACAAACGAGTTCCATTTTTTTCTACGGTGATCGGCGGAGTCACCTAGTGCAG — lower, 8120 fluorescence intensity (a.u.)
- CTTGTTACTAATATACTAGTATTTGAGTGTTACACGTTTTCGGAGTCACCTAGTGCAG — lower, 8380 fluorescence intensity (a.u.)
- ATGCCCATTTTGTAGCGTCGATTCTTGTTTCTGCTTGATTCGGAGTCACCTAGTGCAG — higher, 10300 fluorescence intensity (a.u.)
- TCTCTTCTTCTTCTCCAACTTCTTTTTTCTCTTCTTCTTCCGGAGTCACCTAGTGCAG — lower, 9680 fluorescence intensity (a.u.)
- TTTTTTGAGCCGTATTTTTGCTCTCTTGTTACGTTTTTTTCGGAGTCACCTAGTGCAG — higher, 17100 fluorescence intensity (a.u.)
- GCCATTCCACATCAGTCCGTGCCGCTCTCTGCCCATTCTCCGGAGTCACCTAGTGCAG — higher, 18900 fluorescence intensity (a.u.)
- ATCTGTATCTTTGTTTATTTTTTTTATTTTTCTCCCATTTCGGAGTCACCTAGTGCAG — higher, 10600 fluorescence intensity (a.u.)
- CTCCATCTCGCATCTTCTCTTTCTCTTTCTCTTTCTCTTTCGGAGTCACCTAGTGCAG — higher, 13300 fluorescence intensity (a.u.)
- TTCTTCTTCTGCCATTCCATCCATCCACCGCCGCCTCCGCCGGAGTCACCTAGTGCAG — lower, 8380 fluorescence intensity (a.u.)
- TCTCTTTTCACCCACCGCACCCATCCAACTTCTCTTCTCTCGGAGTCACCTAGTGCAG — higher, 17900 fluorescence intensity (a.u.)
- GATTGTAGTTTGTATATGCTGCCCATTTCTGTTGTTCTTTCGGAGTCACCTAGTGCAG — higher, 18900 fluorescence intensity (a.u.)
- CAGTTTGAGTTTTTGTTAGTTATTTCGTTTATTTTTTTTTCGGAGTCACCTAGTGCAG — higher, 12300 fluorescence intensity (a.u.)
- AGGTGTAATAGTATTTTGTTGTCTAATTGGTTTTGATTGTCGGAGTCACCTAGTGCAG — higher, 11400 fluorescence intensity (a.u.)
- TATTTCTCTCGCCACAATCTCTGGCGGCGCCACAATCTTACGGAGTCACCTAGTGCAG — lower, 8850 fluorescence intensity (a.u.)
- GGCCTGGAGCTCAGTCAAACAGTTTCAGCTCAGCTCTATCCGGAGTCACCTAGTGCAG — lower, 8520 fluorescence intensity (a.u.)
- TCTCTTCGCTCTGCCCACTTGCTAAACCATACCGGCGATACGGAGTCACCTAGTGCAG — higher, 9960 fluorescence intensity (a.u.)
- CATCCATCGTATCCACCGCCGTCGCCTTCCATCCTCCCCGCGGAGTCACCTAGTGCAG — lower, 8040 fluorescence intensity (a.u.)
- GTGGGAGGGAGGGCGGCGAGCTGCGCGGCGAACCTCGAGCCGGAGTCACCTAGTGCAG — lower, 8120 fluorescence intensity (a.u.)
- CCTTTTTTTTTCCGAGTGTGTGGCTCTCAGATGGAGTTAGCGGAGTCACCTAGTGCAG — lower, 8450 fluorescence intensity (a.u.)
- TGGGTGGGGATGAAGTGTGGAAGTGGCATATCTTTATCCACGGAGTCACCTAGTGCAG — lower, 8320 fluorescence intensity (a.u.)
- TGGTGTAGGGTTATGATTGGATGAGTAGTGGAGGTAGGTACGGAGTCACCTAGTGCAG — lower, 9780 fluorescence intensity (a.u.)
- GGTAGGATTGTACTTTTTTTTTTTTTGGGACGGAGGGGTACGGAGTCACCTAGTGCAG — higher, 10100 fluorescence intensity (a.u.)
- TGGTGGCGGCGGTGGCAGTGGTGGTGTTGGGATTGGGGTACGGAGTCACCTAGTGCAG — lower, 9230 fluorescence intensity (a.u.)
- AACGTGGAAGTGGATTGGGTGGTGGGTGGGGATCCACCTACGGAGTCACCTAGTGCAG — higher, 22100 fluorescence intensity (a.u.)
- CCTTGGGTGGGTACGGATTGGATTAGGGAGGGGAGCACAACGGAGTCACCTAGTGCAG — higher, 17600 fluorescence intensity (a.u.)
